In PubChem BioAssay AID371 (SRMLSC, 2006):
Among all 3,300 compounds or so, about 280 (8.5%) were called active.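 Rule for the calls: active = mean growth inhibition over the two runs of 50% or more; inactive = mean growth inhibition under 50%.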 The list comes from a sample in which actives are over-represented; it also holds similar structures and randomly drawn compounds.

Test: A549 NSCLC cell proliferation inhibitors – ATP luminescence, human non-small cell lung line, primary screen (AID 371);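 note: compound exposure lasted 72 h before the ATP read; 0% = untreated cell signal and 100% = no luminescence left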
Settings: at 10 µM, stronger effect = higher value

Row | SMILES | growth inhibition
1 | Cc1ccc(C(=O)CSC2=C(C#N)C(c3ccco3)C3=C(CCCC3=O)N2)cc1 (centres undefined) | 76.4% (active)
2 | CCCCC1CC1C(=O)Nc1ccc(OC)c(OC)c1 (centres undefined) | 11% (inactive)
3 | Cc1cc(N/C=C/C(=O)c2cccc3ccccc23)no1 | 40.5% (inactive)
4 | O=c1c2ccccc2[nH]c(=S)n1CCN1CCC(=C(c2ccc(F)cc2)c2ccc(F)cc2)CC1 | 69.1% (active)
5 | O=S(=O)(c1ccccc1)N1CCC(N2CCN(c3ccccc3)CC2)CC1 | 4.82% (inactive)
6 | O=C(NCCCn1ccnc1)C(Cc1ccccc1)N1C(=O)c2ccccc2C1=O (centres undefined) | 2.6% (inactive)
7 | COc1cccc(C2C(C#N)=C(N)Oc3cc(C)[nH]c(=O)c32)c1OC (centres undefined) | 2.31% (inactive)
8 | CCCOC(=O)CSC1=C(C#N)C(c2ccc3c(c2)OCO3)CC(=O)N1 (centres undefined) | 50.4% (active)
9 | CC(=O)NCC(=O)OCN1C(=O)c2ccccc2C1=O | -2.75% (inactive)
10 | CCCCc1nc2n[nH]c(N)c2c2c1CCCC2 | 12.1% (inactive)
11 | O=C(Nc1ccccc1)c1cc(N2CCOCC2)nc2ccccc12 | 8.97% (inactive)
12 | COc1cccc(OC)c1OCCN1CCN(C(=O)c2ccco2)CC1 | 2.2% (inactive)
13 | O=C1C(=O)N(Cc2cccnc2)C(c2ccccn2)/C1=C(/O)c1ccc(F)cc1 (centres undefined) | 1.96% (inactive)
14 | Cn1c(OCc2cccnc2)nc2c1c(=O)n(Cc1ccc(Cl)cc1)c(=O)n2C | 35.5% (inactive)
15 | COc1cc([C@@H]2c3cc4c(cc3[C@H](O)[C@H]3COC(=O)[C@H]23)OCO4)cc(OC)c1OC | 66.9% (active)
16 | N#CC(C#N)C(c1ccsc1)c1c(-c2ccccc2)[nH][nH]c1=O (centres undefined) | 7.27% (inactive)
17 | CC12CN3CC(=O)N4CC5(C)CN(CC(C)(C4)C5=O)C(=O)CN(C1)CC(C)(C3)C2=O | 1.18% (inactive)
18 | CN(C)c1ccc(O)c2c1CC1CC3[C@@H](N(C)C)C(=O)C(C(N)=O)=C(O)[C@]3(O)C(=O)C1=C2O (some centres undefined) | 59.9% (active)
19 | Nc1nnnn1N=C1CCCCC1 | -2.31% (inactive)
20 | Cc1ccc2[nH]c3c(N4CCN(Cc5ccc6c(c5)OCO6)CC4)ncnc3c2c1 | 83.9% (active)
21 | CCOC(=O)C1=C(C)NC(C)=C(C(=O)OC)C1c1cccc([N+](=O)[O-])c1 (centres undefined) | 52.7% (active)
22 | Cc1cc(=O)oc(C)c1C(=O)N1CCN(Cc2ccc3c(c2)OCO3)CC1 | 8.78% (inactive)
23 | CCN(CC)C(=O)CSC1=C(C#N)C(c2ccco2)C(C(=O)OCCOC)=C(C)N1 (centres undefined) | 1.8% (inactive)
24 | CCOC(=O)c1oc2cc(O)cc(C)c2c(=O)c1-c1cscn1 | 4.18% (inactive)
25 | CCc1cn([C@H]2C[C@H](O)[C@@H](CO)O2)c(=O)[nH]c1=O | 29.9% (inactive)
26 | COc1cc(C2NC(=O)NC(C)=C2C(=O)Nc2cccc(C)c2C)cc(OC)c1OC (centres undefined) | 0.87% (inactive)

Row | SMILES | growth inhibition
27 | N/C(=N\c1nc2ccccc2o1)NC(=O)c1ccccc1NC(=O)c1ccccc1 | 69.5% (active)
28 | CC1(C)SC2[C@H](NC(=O)C(NC(=O)N3CCNC3=O)c3ccccc3)C(=O)N2C1C(=O)O (some centres undefined) | 3.08% (inactive)
29 | COc1ccc(CCCNC(=O)CC#N)cc1OC | 0.39% (inactive)
30 | Cc1cc(C)n(-c2nnc(C)n2/N=C/c2ccccc2F)n1 | -1.21% (inactive)
31 | COc1ccc(C2(CN(C(C)=O)C(C)=O)CCCC2)cc1OC | 9.44% (inactive)
32 | CCNc1nc(NC(C)C)nc(N(C#N)C(C)C(=O)N(C)C)n1 (centres undefined) | 2.18% (inactive)
33 | Nc1nc(N)c2nc(-c3ccccc3)c(N)nc2n1 | 82.4% (active)
34 | COC(=O)CN1C2(C#N)CCCCC2CC2CCCCC21C#N (centres undefined) | 5.83% (inactive)
35 | CCCc1nc(NC2CCCCC2)c(C#N)c2c1COC(C)(C)C2 | 51.4% (active)
36 | CN(C)CCCN1c2ccccc2Sc2ccccc21 | 29.4% (inactive)
37 | CC(C)C1Cc2c(sc3c2c(=O)n(Cc2ccccc2)c2nncn32)CO1 (centres undefined) | 25.2% (inactive)
38 | CC(C)(C)C1CCC2(CC1)C(C#N)=C(SCC(=O)Nc1ccccc1)NC(=O)C2C#N (centres undefined) | 70.2% (active)
39 | CC(CN1c2ccccc2Sc2ccccc21)N(C)C (centres undefined) | 25.9% (inactive)
40 | CCc1nc(N)nc(N)c1-c1ccc(Cl)cc1 | 79.6% (active)
41 | COc1ccc(CNc2oc(COc3ccc(Cl)cc3)nc2C#N)cc1 | 74.1% (active)
42 | c1ccc2c(c1)CCN(c1ncnc3c1[nH]c1ccccc13)C2 | 77.4% (active)
43 | CCCCCSc1nc(C)c(CC(=O)O)c(=O)[nH]1 | -2.49% (inactive)
44 | CCn1cc(C(=O)NCc2ccco2)c(=O)c2cc(F)c(N3CCN(C(=O)c4ccco4)CC3)cc21 | 59.3% (active)
45 | Clc1ccc2nc(N3CCNCC3)nc(-c3ccccc3)c2c1 | 92.3% (active)
46 | CCNC(=O)N(C(=O)NCC)n1c(C)nnc1C | -3.85% (inactive)
47 | c1ccc(CSc2nnc(SCc3ccccn3)s2)nc1 | -7.61% (inactive)
48 | Cn1c(NCCN2CCCCC2)cc(=O)n(C)c1=O | -1.36% (inactive)
49 | COCCn1c(N)c(C(=O)NCC2CCCO2)c2nc3ccccc3nc21 (centres undefined) | 23.5% (inactive)
50 | CC1(C)Cc2c(C#N)c(N3CCN(C(=O)c4ccccc4)CC3)nc(-c3ccco3)c2CS1 | 12.2% (inactive)
51 | COC(=O)C1=C(N)Oc2cc(C)oc(=O)c2C1c1ccncc1 (centres undefined) | -1.55% (inactive)
52 | O=c1c(O)c(-c2ccc(O)cc2O)oc2cc(O)cc(O)c12 | 4.21% (inactive)

Row | SMILES | growth inhibition
53 | O=c1[nH]c(CN2CCCCC2)nc2c1C1(CCCC1)Cc1ccccc1-2 | 2.71% (inactive)
54 | CC(C)(C)C1=Nn2c(nnc2-c2ccco2)SC1 | 2.63% (inactive)
55 | Cc1ccc(-c2nnc(-c3ccccc3)o2)cc1Br | 10.3% (inactive)
56 | CC(=O)Oc1ccc(C(c2ccc(OC(C)=O)cc2)c2ccccn2)cc1 | 14.2% (inactive)
57 | CCc1nc(NC2CCCCC2)c(C#N)c2c1COC(C)(C)C2 | 46.1% (inactive)
58 | O=C1C2ON(c3ccccc3)C(c3ccncc3)C2C(=O)N1c1ccccc1 (centres undefined) | -3.79% (inactive)
59 | Clc1ccc(-c2nn3c(-c4cccc(Cl)c4)nnc3s2)cc1 | 22.7% (inactive)
60 | COc1cc(-c2nn3c(C4CCCCC4)nnc3s2)cc(OC)c1OC | 18.1% (inactive)
61 | Nc1nnnn1/N=C/c1ccccn1 | 3.3% (inactive)
62 | Cc1cc(C)n(-c2c(F)c(F)c(CN3CCCCC3)c(F)c2F)n1 | 9.57% (inactive)
63 | O=C1CC(N(O)C2CC(=O)N(Cc3ccccc3)C2=O)C(=O)N1Cc1ccccc1 (centres undefined) | 9.01% (inactive)
64 | CCCCc1nc(NCCN2CCOCC2)c(C#N)c2c1COC(C)(C)C2 | 1.05% (inactive)
65 | CC(C)(C)n1cnc2cc(NS(=O)(=O)c3ccc(Br)cc3)ccc21 | 61.4% (active)
66 | N#CC1=C(N)N2C(=C(C#N)C1c1ccccc1)Sc1ccccc12 (centres undefined) | -5.42% (inactive)
67 | C=CCSc1nnc2n(CCc3ccccc3)c(=O)c3c4c(sc3n12)COC(C)(C)C4 | 12.2% (inactive)
68 | COc1ccc2c(c1)C1(C)CC(C)(C)N2C(=O)N1c1ccccc1 (centres undefined) | 38.5% (inactive)
69 | COc1ccc(C2/C(=C(/O)c3cnn(-c4ccccc4)c3C)C(=O)C(=O)N2CCN(C)C)cc1OC (centres undefined) | 7.72% (inactive)
70 | COc1cccc(N2CCN(C(=O)c3ccc(=O)oc3)CC2C)c1 (centres undefined) | -1.33% (inactive)
71 | CCn1cc(C(=O)NCCc2ccccc2)c(=O)c2cc(F)c(N3CCN(C)CC3)cc21 | 89.8% (active)
72 | COC(=O)c1ccccc1OCc1cccc(C)n1 | 6.89% (inactive)
73 | Cc1cc(C)n2c3c(c(C#N)c2n1)CC(C)(C)OC3 | 5.01% (inactive)
74 | O=c1[nH]c(CN2CCCCC2)nc2c1C1(CCCCC1)Cc1ccccc1-2 | -4.24% (inactive)
75 | COC(=O)c1[nH]c2cc(OC)ccc2c1NC(=O)CCN1CCCC(C)(C)C1 | -5.32% (inactive)
76 | Oc1ccc(Br)cc1CNn1cnnc1 | 3.94% (inactive)
77 | O=C1NC2c3ccccc3C(=O)N2c2c1cnn2-c1ccccc1 (centres undefined) | 36.6% (inactive)
78 | Cc1cc(OCC(=O)Nn2cnnc2)ccc1Br | 4.24% (inactive)

Row | SMILES | growth inhibition
79 | CCN1CCc2c(C#N)c(N3CCOCC3)nc(NCCO)c2C1 | 6.84% (inactive)
80 | CCCSc1nnc2n(C)c(=O)c3c4c(sc3n12)CCC4 | 20.4% (inactive)
81 | CC(C)COc1ccc(C(=O)OCCN2CCOCC2)c(O)c1 | 12.1% (inactive)
82 | CN(C)CCCN1c2ccccc2Sc2ccc(Cl)cc21 | 92.2% (active)
83 | OCCN=C(c1ccccc1)C12CN3CN(CN(C3)C1)C2 | -0.01% (inactive)
84 | COc1cccc(-c2nnc3sc(-c4ccco4)nn23)c1 | 11.9% (inactive)
85 | COc1ccc(-c2onc(C)c2-c2ccccc2)c(O)c1 | 52.1% (active)
86 | CCCCOC(=O)CSC1=C(C#N)C(c2ccccc2OC)C(C#N)C(=O)N1 (centres undefined) | 6.07% (inactive)
87 | CCCCCNc1nc(N2CCCC2)c2c(c1C#N)CCN(C)C2 | 95.5% (active)
88 | Cc1cc(=O)n(CCC(=O)O)c2ccccc12 | 0.16% (inactive)
89 | C=CCN(C(=O)CCC(=O)O)C1CC(=O)N(c2ccc(OCCC)cc2)C1=O (centres undefined) | 34.7% (inactive)
90 | COCCOC(=O)c1c(C)nc(SCC(=O)Nc2ccc(OC)cc2)c(C#N)c1-c1ccco1 | 5.46% (inactive)
91 | O=C(O)CCSc1ccc2ccccc2n1 | 1.45% (inactive)
92 | COc1ccc(CN(C#N)c2nc(SC)nc(N(C)C)n2)cc1 | 32.9% (inactive)
93 | C=CCOc1nc2c(c(=O)n(C)c(=O)n2C)n1Cc1c(Cl)cccc1Cl | 25.2% (inactive)
94 | CCOC(=O)CSc1nnc(C)c(=O)[nH]1 | 2.53% (inactive)
95 | Cc1c(Cl)c(C(F)(F)F)nn1CC(=O)N1CCSCC1 | 8.88% (inactive)
96 | CSC(=Nc1ccccc1)C1=C(O)COC1=O | 3.6% (inactive)
97 | Cn1c(Cn2cnc(Cl)c2Cl)nc2ccccc21 | -4.26% (inactive)
98 | Cc1cc(=O)oc2cc(OCCSCCN3CCOCC3)ccc12 | 8.74% (inactive)
99 | COc1ccc(OC)c(C2/C(=C(\O)c3ccc4c(c3)OCCO4)C(=O)C(=O)N2CCCN(C)C)c1 (centres undefined) | 7.35% (inactive)
100 | OC(CCN1CCCC1)(c1ccccc1)C1CCCCC1 (centres undefined) | 7.22% (inactive)
101 | CCN1CCc2c(C#N)c(NCc3ccccc3)nc(NCCO)c2C1 | 3.07% (inactive)
102 | Cc1cc(O)ccc1-c1cnc2ccccc2n1 | 13% (inactive)
103 | CCOC(=O)c1[nH]c2ccc(OC)cc2c1NC(=O)CN1CCN(c2ccccn2)CC1 | 0.14% (inactive)
104 | Cn1c(=O)n(C)c2cc(C(=O)c3ccccc3)ccc21 | 5.5% (inactive)
